# PubChem BioAssay AID1259415 (National Center for Advancing Translational Sciences (NCATS), 2018)
# The campaign covered roughly 410,000 compounds. About 18,000 (4.4%) were called active. About 7% were inconclusive and are not listed. No stated cut-off is given here; in the data, active means activity change below about -60%; inconclusive means no clear call, values can overlap the other calls; inactive means above about -39%. This excerpt belongs to a sample that is enriched for actives.
# Experiment: qHTS Assay for inhibitors of the human cytomegalovirus (HCMV)
# Conditions: HFF cells, HCMV-luciferase reporter, 72 h; at 57.5 µM; stronger effect = lower value
# Procedure, shortened: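 Two-dose cell screen: HFF monolayers treated with compounds and infected with luciferase-expressing HCMV at 1 PFU/cell, 72 h at 37C, then lysed for luciferase measurement.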
# On the % scale 0 is the no-effect control and ±100 the full control effect.
row,Structure (SMILES),"activity change, negative = inhibition"
1,CCOc1ccccc1CNC(=O)Nc1cn(CC(C)C)c(=O)c2ccccc12,-2.27% (inactive)
2,CCOC(=O)C1CCN(c2csc3ccc(C)cc3c2=O)CC1,-4.71% (inactive)
3,COc1ccccc1N(CC(=O)N/N=C(\C)c1ccccc1O)S(=O)(=O)c1ccc(C)cc1,-68.7% (active)
4,O=C(CSCc1cnn(-c2ccccc2)c1-n1cccc1)NCc1ccc(Cl)cc1,-3.89% (inactive)
5,COc1ccc(NC(=O)C[C@H]2C(=O)N(CCc3ccccc3)C[C@@H]2C)cc1,5.53% (inactive)
6,C=C(C)CSc1nnc(-c2ccc(C)cc2)n1N,-8.53% (inactive)
7,CCOc1ccc(CNC(=O)c2cc(=O)[nH]c3ccc(S(=O)(=O)N4CCCCC4)cc23)cc1,66.7% (inactive)
8,Cc1ccc(Cl)cc1NC(=O)C(C)n1nnc2sc(-c3ccccc3)cc2c1=O (stereo not given),17.8% (inactive)
9,Cc1ccsc1/C=N/NC(=O)Cc1cc(=O)[nH][nH]1,80.6% (inactive)
10,COc1ccc(-c2csc(Nc3ccc(O)cc3)n2)cc1,-72.3% (active)
11,CC1CN(C(=O)c2ccc3c(c2)OCO3)OC(c2ccccc2)O1 (stereo not given),26.2% (inactive)
12,Cc1ccc2cc(CCNC(=O)c3c(-c4ccccc4Cl)noc3C)c(=O)[nH]c2c1,-94.6% (active)
13,O=S(=O)(c1cccc2nonc12)N1CCN(c2cccc(Cl)c2)CC1,-25.7% (inactive)
14,CC=C(C)C(=O)OC1CCN2CC=C(COC(=O)C(O)(C(C)OC)C(C)(C)O)C12 (stereo not given),-28.3% (inactive)
15,CC1(C)CC2CC(C)(CN2c2ncnc3ccc(Br)cc23)C1 (stereo not given),-62.4% (active)
16,Cc1ccc(C(=O)N2CCc3cc(CNC(=O)c4ccc(Br)cc4)ccc32)cc1,-17.7% (inactive)
17,CCCCn1c(N)c(N(CC)C(=O)/C=C/c2ccco2)c(=O)[nH]c1=O,14.2% (inactive)
18,O=C(CC1C(=O)NCCN1Cc1ccc(-c2ccccc2)cc1)NCc1ccncc1 (stereo not given),11.9% (inactive)
19,O=C(Nc1ccccc1Cl)/C(Cl)=C(\Cl)S(=O)c1ccccc1 (stereo not given),-100% (active)
20,O=C(NC1CC(=O)N(c2ccc(F)cc2)C1)c1cccs1 (stereo not given),70.7% (inactive)
21,CCOc1cc(C(=O)N2CCc3cc(OC)c(OC)cc3C2)ccc1OC(F)F,-71.6% (active)
22,Cc1ccccc1NC(=O)Cn1c(=O)n(Cc2ccco2)c(=O)c2ccc(C(=O)NC3CCCC3)cc21,36.1% (inactive)
23,COc1ccc(S(=O)(=O)N(C)CC(=O)Nc2ccc3c(c2)OCCO3)cc1OC,51.4% (inactive)

row,Structure (SMILES),"activity change, negative = inhibition"
1,CCn1c(Cc2cccs2)nnc1SCC(=O)c1ccc(C)cc1,47.4% (inactive)
2,COCC(C)N=CC1=C(O)CC(C)(C)CC1=O (stereo not given),36.9% (inactive)
3,COc1ccc(NC(=S)NCC2CCN(c3ccc(OC)cc3)C2)cc1 (stereo not given),-63.2% (active)
4,C[C@@H](NC(=O)OC(C)(C)C)c1nnc(S(=O)(=O)Cc2ccccc2)o1,-105% (active)
5,CCOC(=O)c1c(NC(=O)CCl)sc(C(=O)N(CC)CC)c1C,-99% (active)
6,CCOc1ccccc1CNC(=O)c1cnc2c(-c3ccc(OCC)c(OCC)c3)c(C)nn2c1C,-3.31% (inactive)
7,O=C(Nc1nc2c(s1)CCCC2)c1ccccc1F,-68.5% (active)
8,O=C(CSc1nc(=O)n2ccccc2n1)Nc1ccc2c(c1)OCCO2,-0.0406% (inactive)
9,CC1CCN(S(=O)(=O)c2ccc3c(c2)N(CC(=O)NCCc2ccccc2)C(=O)CO3)CC1,-11.1% (inactive)
10,CC(=O)c1c(C)oc2ccc(NS(=O)(=O)c3ccccc3)cc12,-24.7% (inactive)
11,COc1ccccc1NC(=O)c1oc2ccccc2c1NC(=O)COc1ccccc1OC,2.62% (inactive)
12,CCCCN1CC(c2nc3ccccc3n2CCCCOc2ccc(C)cc2C)CC1=O (stereo not given),-105% (active)
13,CCc1ccc(NC(=O)CCS(=O)(=O)c2cc3c(cc2Cl)NC(=O)CO3)cc1,4.24% (inactive)
14,COc1ccc(N2CCN(C(=O)c3c(C)oc4nc(C)nc(N5CCCC5)c34)CC2)cc1,18.7% (inactive)
15,O=C(/C=C/c1c(F)cccc1Cl)Nc1nn[nH]n1,-8.32% (inactive)
16,CCOC(=O)c1ccn(S(=O)(=O)c2ccc(C)cc2)c1-c1ccccc1,-18.7% (inactive)
17,CCOc1ccc(CC(=O)NCCc2csc3nc(-c4ccccc4F)nn23)cc1,-0.0376% (inactive)
18,CC1CCCN(C(=O)Cn2c(=O)oc3ccccc32)C1 (stereo not given),12.6% (inactive)
19,O=C(N/N=C/c1cccc2cccnc12)[C@H]1C[C@@H]1c1ccccc1,20.4% (inactive)
20,Cc1ccc(CNS(=O)(=O)c2ccc(C(=O)N(C)C)s2)cc1,1.6% (inactive)
21,Cc1cccc(C(=O)N2CCc3cc(CNC(=O)Cc4ccc(F)cc4)ccc32)c1,5.96% (inactive)
22,C[C@]12CC[C@H](O)CC1=CCC1C2CC[C@@]2(C)C1CC[C@@H]2NC(=O)CCC(=O)O (stereo not given in full),-2.14% (inactive)
23,CCc1ccc(-n2nnc(-c3nc(-c4ccccc4)no3)c2C)cc1,168% (inactive)

row,Structure (SMILES),"activity change, negative = inhibition"
1,O=C(Cn1cnc2c(oc3ccccc32)c1=O)Nc1ccc(OC(F)(F)F)cc1,14% (inactive)
2,COc1ccc(Cn2cc(C(=O)c3ccc(C)cc3)c(=O)c3cc(OC)c(OC)cc32)cc1,-22.1% (inactive)
3,COC(=O)c1ccccc1NS(=O)(=O)c1ccc2c(c1)CCCN2C(C)=O,-2.94% (inactive)
4,CCOc1ccc(C(=O)/C=C/c2cn(CC(O)CN3CCCCCC3)c3ccccc23)cc1 (stereo not given),-29% (inactive)
5,CCCNC(=O)C1(C)CCCN(Cc2cccc(C(F)(F)F)c2)C1 (stereo not given),-32.6% (inactive)
6,CCOC(=O)c1cc(C(=O)Nc2ccc(S(=O)(=O)Nc3ccc(OC)cc3)cc2)nn1C,2.74% (inactive)
7,Cc1c(Cl)cccc1-c1ccc(CNCCCSc2nnnn2C)o1,-0.502% (inactive)
8,CCOC(=O)c1cc2c(=O)n3ccccc3nc2n(CC2CCCO2)c1=NC(=O)c1ccccc1F (stereo not given),5.02% (inactive)
9,COCCCNC(=S)NNC(=O)C(O)(c1ccccc1)c1ccccc1,-17.8% (inactive)
10,CC(C)CC1NC(=O)c2cc(Cl)ccc2-n2c1nc1ccccc1c2=O (stereo not given),-99.6% (active)
11,O=C(CSc1ncc(S(=O)(=O)c2ccc(Br)cc2)c(=O)[nH]1)Nc1ccc2c(c1)OCCO2,3.97% (inactive)
12,C[C@@H]1Cn2cnc(C(=O)Nc3ccc(CNC(=O)OC(C)(C)C)cc3)c2C(=O)N1,-101% (active)
13,Cc1cc2c(cc1C)[n+](C)cn2CC(O)COCC1CC=CCC1 (stereo not given),-71.1% (active)
14,CCOc1cc(/C=C(\C#N)C(=O)Nc2ccccc2C)ccc1OCc1cc(=O)n2nc(CC)sc2n1,-5.21% (inactive)
15,COc1ccc(C2=CC(c3ccccc3Cl)n3nc(-c4ccc(Cl)cc4)nc3N2)cc1 (stereo not given),-32.6% (inactive)
16,Cc1cccc(N(CC(O)CN(C)C)S(=O)(=O)c2ccccc2)c1 (stereo not given),-26.4% (inactive)
17,CCN(CC)CCCNC(=O)c1ccc2c(=O)n(Cc3ccc4c(c3)OCO4)c(=S)[nH]c2c1,69.4% (inactive)
18,Nc1ccc(-c2sc(N)nc2-c2ccccc2)cc1,-103% (active)
19,COCn1c(C(O)c2ccccc2)cc2ccccc21 (stereo not given),3.56% (inactive)
20,Cc1cc(NC(=O)/C=C/C(=O)N(c2ccccc2C)C(C(=O)NC2CCCC2)c2ccc(F)cc2)no1 (stereo not given),-73.5% (active)
21,CCN(CCCNC(=O)Cn1ncc2c([nH]c3ccccc32)c1=O)c1cccc(C)c1,19.5% (inactive)
22,COc1ccccc1C(=O)COC(=O)CNS(=O)(=O)c1ccc(NC(C)=O)cc1,5.34% (inactive)
23,O=C1CN(C(=O)Nc2ccccc2C(F)(F)F)C(c2ccccc2)c2c(sc3c2CCCC3)N1 (stereo not given),-16.6% (inactive)

row,Structure (SMILES),"activity change, negative = inhibition"
1,Cc1nn(C(C)C(=O)NCCc2ccccc2)c(=O)c2c1sc1ccccc12 (stereo not given),-39.3% (inactive)
2,CCn1c2ccccc2c2cc(NC(=O)COc3ccc(C)cc3C)ccc21,-8.23% (inactive)
3,Cc1ccc(Cl)cc1-n1ncc2c(N3CCC(C(N)=O)CC3)ncnc21,-7.89% (inactive)
4,CCc1ccccc1NC(=O)c1cnn(-c2ccc(F)cc2)c1C1CCNCC1,2.44% (inactive)
5,Cc1ccc(Cl)cc1N1CCN(C(=O)CN2C(=O)COc3ccc(S(=O)(=O)N4CCOCC4)cc32)CC1,6.7% (inactive)
6,COc1ccc2c(c1)C(c1cccs1)=NNC(c1cccnc1)=N2,-22.6% (inactive)
7,CN1CCN(Cc2ccc(OC(F)(F)F)cc2)CC1,-3.19% (inactive)
8,Cc1ccc(C)c(OCC(=O)Nc2sc3c(c2C#N)CCCC3)c1C,-17.4% (inactive)
9,Cc1cc(F)ccc1S(=O)(=O)Nc1ccc(C(=O)N(C)Cc2ccco2)cc1,-17.3% (inactive)
10,CCOc1ccc(OCc2ccc(C(=O)N(C)c3ccccc3)o2)cc1,41.3% (inactive)
11,NS(=O)(=O)c1ccc(NC(=O)COc2ccc(S(=O)(=O)NC3CCCCC3)cc2)cc1,15.5% (inactive)
12,COc1ccc(Nc2ncnc3ccc(Br)cc23)c(OC)c1,-98.7% (active)
13,CCC(=O)N1CCc2cc(S(=O)(=O)NC(C(=O)NCCc3ccc(C)cc3)C(C)C)ccc21 (stereo not given),12.8% (inactive)
14,CSc1ccc(CCNC(=O)c2ccc3c(c2)nc2n3CCOC2)cc1,11.7% (inactive)
15,Cc1ccccc1CNC(=O)c1cccc(NC(=O)c2nsc3ccccc23)c1,66.7% (inactive)
16,COc1cc(C(C(=O)NC2CCCC2)N(Cc2ccccc2)C(=O)c2snc(C(N)=O)c2N)ccc1O (stereo not given),-99.2% (active)
17,COc1ccc(Cc2nnnn2CC(=O)O)cc1,-17% (inactive)
18,COc1cc(OC)cc(-c2cc3ccc(F)cc3cn2)c1,59.6% (inactive)
19,CCCCOc1ccc(C(=O)NCC(=O)OCC(=O)c2c(N)n(C)c(=O)n(C)c2=O)cc1,-28.8% (inactive)
20,CCOc1ccc(CNC(=O)c2cc(-c3ccc(Cl)s3)nc3ccccc23)cc1,1.58% (inactive)
21,CCC/C(=N\O)c1c[nH]c2ccccc12,26.6% (inactive)
